From PubChem BioAssay (EPA / NIEHS)
Records with an inconclusive call do not appear. Activity calls are given as the source filed them. How the source made its calls, unless noted: active means hit-call score of the fitted dose curve at least 0.9, where 1 is the maximum; inconclusive means response in the unintended direction; inactive means score below 0.9.

Experiments:
[1] = ATG_M_19_CIS: Attagene CIS-FACTORIAL HepG2 Assay for M19 Transcription Factor (Internal Marker) (AID 2282939; active means hit-call score of the fitted dose curve at least 0.9, where 1 is the maximum; inactive means score below 0.9); conditions: HepG2 Attagene CIS-FACTORIAL M19 internal marker reporter; actives raise or lower the signal
In short: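 Background-control endpoint from a multiplexed HepG2 reporter panel. Cells carrying cis-regulated reporter constructs are treated 24 h, then reporter transcripts are amplified, fluorescently labelled and sized by capillary electrophoresis. DMSO defines baseline.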

[2] = ATG_FoxO_CIS: Attagene CIS-FACTORIAL HepG2 Assay for human Forkhead box O (FoxO) (AID 2282943; active means hit-call score of the fitted dose curve at least 0.9, where 1 is the maximum; inactive means score below 0.9); conditions: HepG2 Attagene cis-reporter, FoxO element, mRNA; actives raise or lower the signal
In short: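 Values reflect reporter mRNA induction or loss in HepG2 cells 24 h post-dosing, fitted bidirectionally with DMSO as negative control and baseline. Detection used RT-PCR and fluorescence capillary electrophoresis.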

[3] = ATG_GRE_CIS: Attagene CIS-FACTORIAL HepG2 Assay for human Glucocorticoid Response Elements (GRE) (AID 2282947; active means hit-call score of the fitted dose curve at least 0.9, where 1 is the maximum; inactive means score below 0.9); conditions: HepG2 GRE cis-reporter, Attagene multiplex mRNA; actives raise or lower the signal
In short: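 Cells (HepG2) bearing transfected cis-promoter reporter transcription units were treated with chemical for 24 hours. Reporter mRNA was measured via RT-PCR with capillary electrophoresis, and activity was fitted in both directions relative to DMSO.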

[4] = molecular target: Hypoxia-inducible factor 1-alpha (Homo sapiens) (UniProt Q16665); assay: ATG_HIF1a_CIS: Attagene CIS-FACTORIAL HepG2 Assay for human Hypoxia Inducible Factor 1 (HIF1A) (AID 2282951; active means hit-call score of the fitted dose curve at least 0.9, where 1 is the maximum; inactive means score below 0.9); conditions: HepG2 Attagene cis-factorial HIF1a reporter transcription; actives raise or lower the signal
In short: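 Transient MRTU transfection of human HepG2 liver cells, 24 h compound treatment, then total RNA isolation, oligo(dT) reverse transcription, PCR amplification, fluorescent labelling and capillary electrophoresis of reporter fragments. Gain or loss relative to DMSO.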

[5] = molecular target: Heat shock factor protein 1 (Homo sapiens) (UniProt Q00613); assay: ATG_HSE_CIS: Attagene CIS-FACTORIAL HepG2 Assay for human Heat Shock Transcription Factor 1 (HSE) (AID 2282953; active means hit-call score of the fitted dose curve at least 0.9, where 1 is the maximum; inactive means score below 0.9); conditions: HepG2 HSE cis-reporter, Attagene RNA transcription; actives raise or lower the signal
In short: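 Cells were transfected with cis-element-driven reporter constructs, dosed for 24 h, then total RNA was reverse-transcribed and reporter cDNA amplified, FAM-labelled and digested with HpaI. Fragments were resolved by capillary electrophoresis; gain or loss was fitted against DMSO.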

[6] = molecular target: Hepatocyte nuclear factor 4-alpha (Homo sapiens) (UniProt P41235); assay: ATG_HNF4a_TRANS: Attagene TRANS-FACTORIAL HepG2 Assay for human Hepatocyte Nuclear Factor 4 alpha (HNF4a) (AID 2282982); conditions: HepG2 HNF4a transactivation reporter, mRNA readout
In short: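 In this trans-factorial format, a chimeric HNF4a-GAL4 fusion drives a GAL4-UAS reporter in transfected HepG2 liver cells. After 24 h treatment, reporter mRNA induction is measured by RT-PCR with capillary electrophoresis, relative to DMSO.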

[7] = ATG_M_06_TRANS: Attagene TRANS-FACTORIAL HepG2 Assay for M06 Transcription Factor (Internal Marker) (AID 2282983); conditions: HepG2 Attagene TRANS M06 internal marker reporter
In short: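 Background control endpoint: reporter mRNA from transiently transfected HepG2 after 24 h dosing, detected by RT-PCR with capillary electrophoresis fluorescence. Analysed for gain versus DMSO.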

[8] = ATG_NRF2_ARE_CIS: Attagene CIS-FACTORIAL HepG2 Assay for human Nuclear Factor Erythroid 2 Related Factor 2 (NFR2) response to Antioxidant Response Elements (ARE) (AID 2282992; active means hit-call score of the fitted dose curve at least 0.9, where 1 is the maximum; inactive means score below 0.9); conditions: HepG2 Attagene ARE/NRF2 reporter, transcription factor activity; actives raise or lower the signal
In short: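 Using transiently transfected HepG2 cells exposed for 24 h, reporter mRNA levels were determined by RT-PCR with fluorescent primer extension and capillary electrophoresis, analysed for gain or loss of signal against DMSO.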

[9] = molecular target: Peroxisome proliferator-activated receptor gamma (Homo sapiens) (UniProt P37231); assay: ATG_PPARg_TRANS: Attagene TRANS-FACTORIAL HepG2 Assay for human Peroxisome Proliferator-activated Receptor-gamma (PPARg) (AID 2283007)
In short: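 Transient transfection of HepG2 with GAL4-UAS-driven reporter units; chemical dosing 24 h; total RNA → oligo(dT) RT → PCR with reporter primers → 6-FAM primer extension → HpaI digest 2 h 37 C → capillary electrophoresis. Positive direction vs DMSO.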

[10] = molecular target: Nuclear receptor subfamily 1 group I member 2 (Homo sapiens) (UniProt O75469); assay: ATG_PXR_TRANS: Attagene TRANS-FACTORIAL HepG2 Assay for human Pregnane X Receptor (PXR) (AID 2283008)
In short: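 Multiplexed TRANS reporter panel in HepG2; this component tracks PXR-Gal4-driven reporter mRNA after 24 h dosing, measured by RT-PCR with capillary electrophoresis fluorescence, fitted against DMSO.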

[11] = molecular target: human Thyroid Receptor alpha (THRa1), THRA (gene 7067) (UniProt P10827); assay: ATG_THRa1_TRANS: Attagene TRANS-FACTORIAL HepG2 Assay for human Thyroid Receptor alpha (THRa1) (AID 2283014)
In short: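 Reporter transcript induction, read by capillary electrophoresis of 6-FAM-labelled RT-PCR products, reflects activity of a transfected THRa1-Gal4 fusion in HepG2 liver cells. Cells were dosed for 24 h; activity was fitted in the positive direction against DMSO.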

[12] = ATG_PBREM_CIS: Attagene CIS-FACTORIAL HepG2 Assay for human Phenobarbital-responsive Enhancer Module (PBREM) (AID 2282955; active means hit-call score of the fitted dose curve at least 0.9, where 1 is the maximum; inactive means score below 0.9); conditions: HepG2 PBREM cis-reporter, Attagene multiplexed transcription; actives raise or lower the signal
In short: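 Endogenous transcription factors in human liver HepG2 cells drive a PBREM cis-element reporter, whose transcript level after 24 h treatment is quantified by RT-PCR with capillary electrophoresis; activity fitted in both directions against DMSO.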

[13] = ATG_RORE_CIS: Attagene CIS-FACTORIAL HepG2 Assay for human RAR-related Orphan Receptor Element (RORE) (AID 2282959; active means hit-call score of the fitted dose curve at least 0.9, where 1 is the maximum; inactive means score below 0.9); conditions: HepG2 Attagene cis-factorial RORE reporter, mRNA; actives raise or lower the signal
In short: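 Transient MRTU transfection of human HepG2 liver cells (FuGene 6); 24 h compound exposure; TriZol RNA, oligo(dT) RT, PCR, FAM labeling, HpaI cut, CE fragment analysis. DMSO = negative control/baseline.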

[14] = molecular target: human Peroxisome Proliferator-activated Receptor alpha (PPARa), PPARA (gene 5465) (UniProt Q07869); assay: ATG_PPARa_TRANS: Attagene TRANS-FACTORIAL HepG2 Assay for human Peroxisome Proliferator-activated Receptor alpha (PPARa) (AID 2283001)
In short: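 Cells (HepG2) are transfected with multiple reporter transcription units, exposed to chemical for 24 h, then total RNA is reverse-transcribed and amplified. Labelled products are quantified by capillary electrophoresis; induction is referenced to DMSO.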

[15] = molecular target: Retinoic acid receptor RXR-alpha (Homo sapiens) (UniProt P19793); assay: ATG_RXRa_TRANS: Attagene TRANS-FACTORIAL HepG2 Assay for human Retinoid X Receptor alpha (RXRa) (AID 2283012)
In short: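 Measures exogenous chimeric NR-GAL4 activity in transfected HepG2 liver cells after 24 h of dosing. Induced reporter mRNA was detected by RT-PCR with capillary electrophoresis, and gain of signal was analysed against DMSO.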

[16] = molecular target: Cellular tumor antigen p53 (Homo sapiens) (UniProt P04637); assay: TOX21_p53_BLA_p3_ratio: Tox21 HCT-116 p53 Agonism Beta-lactamase Assay, Ratio, Phase 3 (AID 2283596)
In short: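 Cells were seeded at 4000/well, rested 5 h at 37C, then dosed with DMSO compound solutions (217-fold dilution) for 16 h. CCF4-AM substrate was loaded for 2 h at room temperature, and the 460/530 nm emission ratio was fitted for gain of signal versus DMSO.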

[17] = molecular target: Cellular tumor antigen p53 (Homo sapiens) (UniProt P04637); assay: TOX21_p53_BLA_p5_ratio: Tox21 HCT-116 p53 Agonism Beta-lactamase Assay, Ratio, Phase 5 (AID 2283599)
In short: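 HCT-116 cells carrying a p53-inducible beta-lactamase reporter were seeded at 4000 cells/well and dosed after 5 h with compound in DMSO (217-fold dilution). After 16 h at 37C, CCF4-AM substrate was added for 2 h, and the 460/530 nm emission ratio was scored as gain-of-signal versus DMSO.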

[18] = TOX21_p53_BLA_p5_viability: Viability Assessment in the Tox21 HCT-116 p53 Agonism Beta-lactamase Assay, Phase 5 (AID 2283600)
In short: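 Workflow: seed 4000 cells per well, wait 5 h, add compounds (DMSO, 217-fold dilution), incubate 16 h, load CCF4-AM 2 h, add CellTiter-Glo, read luminescence after 30 min.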

[19] = molecular target: Cellular tumor antigen p53 (Homo sapiens) (UniProt P04637); assay: TOX21_p53_BLA_p4_ratio: Tox21 HCT-116 p53 Agonism Beta-lactamase Assay, Ratio, Phase 4 (AID 2283601)
In short: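 HCT116 cells carrying an inducible beta-lactamase reporter were plated at 4000 cells/well, rested 5 h, then exposed to compounds in DMSO (217-fold dilution) for 16 h at 37C. CCF4-AM substrate was loaded 2 h at room temperature; 460/530 nm emission ratio scored gain-of-signal versus DMSO.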

[20] = molecular target: Cellular tumor antigen p53 (Homo sapiens) (UniProt P04637); assay: TOX21_p53_BLA_p2_ratio: Tox21 HCT-116 p53 Agonism Beta-lactamase Assay, Ratio, Phase 2 (AID 2283592)
In short: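 Plated HCT116 p53-bla cells (4000/well) received compound after 5 h, then 16 h at 37C/5% CO2. CCF4-AM added, 2 h RT. Ratio of 460 to 530 nm emission taken as the p53 reporter signal.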

Measured: AC50

Chain of Nuclear receptor subfamily 1 group I member 2 (Homo sapiens) (O75469 whole entry, looked up, the tested form may be a part): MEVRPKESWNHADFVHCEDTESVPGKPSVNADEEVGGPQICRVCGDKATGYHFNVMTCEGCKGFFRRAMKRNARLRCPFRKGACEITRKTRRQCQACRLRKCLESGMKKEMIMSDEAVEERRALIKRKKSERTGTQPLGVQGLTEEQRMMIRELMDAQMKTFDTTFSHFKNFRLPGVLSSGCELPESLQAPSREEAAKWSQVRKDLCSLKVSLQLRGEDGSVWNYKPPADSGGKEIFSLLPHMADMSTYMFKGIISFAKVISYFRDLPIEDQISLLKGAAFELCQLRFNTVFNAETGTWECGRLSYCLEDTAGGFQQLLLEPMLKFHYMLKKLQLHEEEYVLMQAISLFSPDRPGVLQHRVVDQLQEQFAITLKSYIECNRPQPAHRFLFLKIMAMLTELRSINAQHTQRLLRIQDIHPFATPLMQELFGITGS
Chain of Cellular tumor antigen p53 (Homo sapiens) (P04637 whole entry, looked up): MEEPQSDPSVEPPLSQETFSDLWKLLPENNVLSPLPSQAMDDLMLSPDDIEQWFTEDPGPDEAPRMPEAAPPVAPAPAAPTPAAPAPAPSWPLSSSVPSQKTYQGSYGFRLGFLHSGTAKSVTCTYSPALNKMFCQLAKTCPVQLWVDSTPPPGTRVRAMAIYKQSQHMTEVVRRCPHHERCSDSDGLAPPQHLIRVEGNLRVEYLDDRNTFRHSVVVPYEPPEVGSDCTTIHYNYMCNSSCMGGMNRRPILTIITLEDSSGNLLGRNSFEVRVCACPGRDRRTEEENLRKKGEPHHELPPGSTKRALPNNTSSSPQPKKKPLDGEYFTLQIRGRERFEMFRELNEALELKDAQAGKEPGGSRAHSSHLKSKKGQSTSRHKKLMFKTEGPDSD
Chain of human Thyroid Receptor alpha (THRa1), THRA (gene 7067) (P10827 whole entry, looked up, the tested form may be a part): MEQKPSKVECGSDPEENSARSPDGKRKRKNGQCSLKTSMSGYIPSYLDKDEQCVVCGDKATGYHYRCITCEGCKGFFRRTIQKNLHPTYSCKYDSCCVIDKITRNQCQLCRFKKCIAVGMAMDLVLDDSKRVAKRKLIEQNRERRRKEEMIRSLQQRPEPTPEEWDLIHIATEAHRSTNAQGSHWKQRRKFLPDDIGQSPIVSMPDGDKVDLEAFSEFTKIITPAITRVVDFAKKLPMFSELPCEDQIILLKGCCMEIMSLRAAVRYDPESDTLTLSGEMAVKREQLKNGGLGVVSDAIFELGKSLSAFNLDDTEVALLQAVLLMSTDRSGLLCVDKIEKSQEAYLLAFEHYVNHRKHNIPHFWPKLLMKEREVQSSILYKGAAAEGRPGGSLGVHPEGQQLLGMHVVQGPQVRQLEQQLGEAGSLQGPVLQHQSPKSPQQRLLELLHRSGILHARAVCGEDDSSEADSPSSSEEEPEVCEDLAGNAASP
Chain of Peroxisome proliferator-activated receptor gamma (Homo sapiens) (P37231 whole entry, looked up, the tested form may be a part): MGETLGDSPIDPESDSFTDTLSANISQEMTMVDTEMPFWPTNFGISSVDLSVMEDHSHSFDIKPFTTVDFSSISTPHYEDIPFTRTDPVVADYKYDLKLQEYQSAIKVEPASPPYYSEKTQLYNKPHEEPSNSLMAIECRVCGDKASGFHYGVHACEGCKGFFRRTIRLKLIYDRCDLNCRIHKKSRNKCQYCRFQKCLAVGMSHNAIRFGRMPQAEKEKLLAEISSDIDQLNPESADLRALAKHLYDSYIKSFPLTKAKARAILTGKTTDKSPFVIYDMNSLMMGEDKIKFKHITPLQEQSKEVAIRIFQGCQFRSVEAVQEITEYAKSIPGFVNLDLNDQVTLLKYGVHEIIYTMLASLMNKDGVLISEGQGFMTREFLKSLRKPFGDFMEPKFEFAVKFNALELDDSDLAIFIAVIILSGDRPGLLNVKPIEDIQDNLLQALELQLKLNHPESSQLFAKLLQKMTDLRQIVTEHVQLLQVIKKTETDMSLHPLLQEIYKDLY
Chain of Hypoxia-inducible factor 1-alpha (Homo sapiens) (Q16665 whole entry, looked up, the tested form may be a part): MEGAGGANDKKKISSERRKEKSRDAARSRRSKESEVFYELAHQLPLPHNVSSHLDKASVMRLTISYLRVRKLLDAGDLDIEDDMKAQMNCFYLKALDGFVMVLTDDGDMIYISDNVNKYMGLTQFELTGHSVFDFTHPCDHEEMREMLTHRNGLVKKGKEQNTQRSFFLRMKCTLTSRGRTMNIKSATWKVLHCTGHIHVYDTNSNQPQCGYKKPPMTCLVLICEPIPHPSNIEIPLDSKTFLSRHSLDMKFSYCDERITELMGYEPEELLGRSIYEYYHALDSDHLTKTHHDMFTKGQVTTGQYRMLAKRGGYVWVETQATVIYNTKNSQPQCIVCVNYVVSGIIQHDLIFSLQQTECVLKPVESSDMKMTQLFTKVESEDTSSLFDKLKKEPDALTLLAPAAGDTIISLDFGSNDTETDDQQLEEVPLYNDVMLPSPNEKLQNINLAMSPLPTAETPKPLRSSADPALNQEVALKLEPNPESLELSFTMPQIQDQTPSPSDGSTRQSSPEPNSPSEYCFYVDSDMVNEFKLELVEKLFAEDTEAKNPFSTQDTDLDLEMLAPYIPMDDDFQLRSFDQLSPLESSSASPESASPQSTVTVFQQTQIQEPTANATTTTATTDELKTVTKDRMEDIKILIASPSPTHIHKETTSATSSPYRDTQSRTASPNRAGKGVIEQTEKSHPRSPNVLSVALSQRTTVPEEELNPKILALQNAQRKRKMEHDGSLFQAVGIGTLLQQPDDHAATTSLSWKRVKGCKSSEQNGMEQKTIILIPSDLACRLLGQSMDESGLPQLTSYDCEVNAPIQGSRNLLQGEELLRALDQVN
Chain of Hepatocyte nuclear factor 4-alpha (Homo sapiens) (P41235 whole entry, looked up, the tested form may be a part): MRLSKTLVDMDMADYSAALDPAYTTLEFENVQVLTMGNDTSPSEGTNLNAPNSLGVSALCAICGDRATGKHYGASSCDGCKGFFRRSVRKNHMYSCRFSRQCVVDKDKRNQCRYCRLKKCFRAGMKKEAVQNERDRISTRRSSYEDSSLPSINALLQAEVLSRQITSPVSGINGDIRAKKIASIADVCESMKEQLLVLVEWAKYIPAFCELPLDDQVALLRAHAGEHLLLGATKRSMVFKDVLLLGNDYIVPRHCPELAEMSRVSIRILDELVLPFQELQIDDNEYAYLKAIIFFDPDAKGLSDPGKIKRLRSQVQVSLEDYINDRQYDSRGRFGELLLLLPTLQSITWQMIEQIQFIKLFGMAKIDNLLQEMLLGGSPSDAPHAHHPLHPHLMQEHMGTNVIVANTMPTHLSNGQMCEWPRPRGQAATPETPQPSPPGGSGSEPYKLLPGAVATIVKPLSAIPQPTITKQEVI
Chain of human Peroxisome Proliferator-activated Receptor alpha (PPARa), PPARA (gene 5465) (Q07869 whole entry, looked up): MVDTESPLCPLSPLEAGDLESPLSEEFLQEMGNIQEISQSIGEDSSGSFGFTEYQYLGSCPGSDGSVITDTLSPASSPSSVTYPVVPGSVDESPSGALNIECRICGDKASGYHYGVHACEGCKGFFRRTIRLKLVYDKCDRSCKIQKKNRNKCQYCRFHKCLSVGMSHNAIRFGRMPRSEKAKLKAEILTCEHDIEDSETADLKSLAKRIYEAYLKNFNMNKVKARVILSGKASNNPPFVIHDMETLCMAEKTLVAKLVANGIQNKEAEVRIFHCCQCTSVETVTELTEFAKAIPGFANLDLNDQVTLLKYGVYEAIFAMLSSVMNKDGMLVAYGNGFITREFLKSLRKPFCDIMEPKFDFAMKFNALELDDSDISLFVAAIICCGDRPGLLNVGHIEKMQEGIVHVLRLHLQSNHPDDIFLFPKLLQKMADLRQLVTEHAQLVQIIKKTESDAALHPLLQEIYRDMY
Chain of Heat shock factor protein 1 (Homo sapiens) (Q00613 whole entry, looked up, the tested form may be a part): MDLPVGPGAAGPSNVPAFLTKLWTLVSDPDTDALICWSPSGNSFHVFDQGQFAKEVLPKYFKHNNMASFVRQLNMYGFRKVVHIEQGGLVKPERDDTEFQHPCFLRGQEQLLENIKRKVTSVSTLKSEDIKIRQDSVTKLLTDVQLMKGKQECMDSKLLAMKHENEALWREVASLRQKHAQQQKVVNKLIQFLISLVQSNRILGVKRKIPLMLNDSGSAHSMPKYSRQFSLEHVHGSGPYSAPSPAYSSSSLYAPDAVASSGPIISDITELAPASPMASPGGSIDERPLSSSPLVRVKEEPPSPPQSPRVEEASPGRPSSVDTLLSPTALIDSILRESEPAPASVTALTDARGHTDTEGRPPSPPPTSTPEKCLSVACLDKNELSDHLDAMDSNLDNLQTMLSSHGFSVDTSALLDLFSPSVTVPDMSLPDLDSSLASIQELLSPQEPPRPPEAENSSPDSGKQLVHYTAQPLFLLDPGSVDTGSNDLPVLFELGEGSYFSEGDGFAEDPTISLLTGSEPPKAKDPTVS
Chain of Retinoic acid receptor RXR-alpha (Homo sapiens) (P19793 whole entry, looked up, the tested form may be a part): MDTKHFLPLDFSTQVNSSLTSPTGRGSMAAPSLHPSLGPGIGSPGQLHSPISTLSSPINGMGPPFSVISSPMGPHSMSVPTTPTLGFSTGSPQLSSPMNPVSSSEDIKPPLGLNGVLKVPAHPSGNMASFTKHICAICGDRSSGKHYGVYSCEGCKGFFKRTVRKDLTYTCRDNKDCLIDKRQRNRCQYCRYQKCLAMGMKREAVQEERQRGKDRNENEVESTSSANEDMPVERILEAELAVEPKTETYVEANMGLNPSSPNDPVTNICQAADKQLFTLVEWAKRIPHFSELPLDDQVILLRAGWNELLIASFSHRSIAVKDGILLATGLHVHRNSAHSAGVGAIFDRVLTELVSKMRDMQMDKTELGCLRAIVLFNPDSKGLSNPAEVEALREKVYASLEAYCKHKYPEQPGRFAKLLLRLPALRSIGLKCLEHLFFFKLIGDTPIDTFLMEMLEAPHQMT

CCC(C)c1cc(C(C)(C)C)cc(-n2nc3ccccc3n2)c1O (centres undefined)
inactive: [1] | [2] | [3] | [4] | [5] | [6] | [7] | [8] | [9] | [10] | [11]

CNC(=O)Oc1cc(C)c(SC)c(C)c1
active: [10] 13.3 µM
not listed: [9] | [16] | [17] | [18] | [19] | [20]
inactive: all other assays above

CCCCOP(=O)(O)OCCCC
inactive: [1] | [3] | [5] | [13] | [6] | [7] | [8] | [14] | [9] | [10] | [11]

O=P1(NCCCl)OCCCN1CCCl (centres undefined)
inactive: [1] | [2] | [3] | [4] | [5] | [12] | [6] | [8] | [14] | [9] | [10]

CC(C)c1ccc(O)cc1
active: [8] 49.6 µM
not listed: [6] | [11] | [20]
inactive: all other assays above

[N-]=[N+]=CC(=O)OC[C@H](N)C(=O)O
inactive: [1] | [2] | [7] | [8] | [14] | [20] | [16] | [17] | [18] | [19]
